Reference: PubChem BioAssay AID720 (The Scripps Research Institute Molecular Screening Center, 2007)
The whole screen tested about 97,000 compounds, of which about 140 (0.14%) were called active.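 How the source made its calls: active means inhibition above the screen-wide mean inhibition plus 3 SD (cut at about 15% in these data); inactive means the rest.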 The list comes from a sample in which actives are over-represented; it also holds similar structures and randomly drawn compounds.

Molecular target: Ephrin type-B receptor 4 (Homo sapiens) (UniProt P54760)
Test: blockers of EphB4 ligand binding – biochemical, TNYL-RAW peptide probe, fluorescence polarization, primary screen (AID 720);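 further: 0% = DMSO wells and 100% = excess unlabeled TNYL-RAW peptide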
Settings: EphB4 LBD / TNYL-RAW-Alexa532 peptide, at 7 µM, stronger effect = higher value

Sequence of Ephrin type-B receptor 4 (Homo sapiens) (P54760 whole entry, looked up): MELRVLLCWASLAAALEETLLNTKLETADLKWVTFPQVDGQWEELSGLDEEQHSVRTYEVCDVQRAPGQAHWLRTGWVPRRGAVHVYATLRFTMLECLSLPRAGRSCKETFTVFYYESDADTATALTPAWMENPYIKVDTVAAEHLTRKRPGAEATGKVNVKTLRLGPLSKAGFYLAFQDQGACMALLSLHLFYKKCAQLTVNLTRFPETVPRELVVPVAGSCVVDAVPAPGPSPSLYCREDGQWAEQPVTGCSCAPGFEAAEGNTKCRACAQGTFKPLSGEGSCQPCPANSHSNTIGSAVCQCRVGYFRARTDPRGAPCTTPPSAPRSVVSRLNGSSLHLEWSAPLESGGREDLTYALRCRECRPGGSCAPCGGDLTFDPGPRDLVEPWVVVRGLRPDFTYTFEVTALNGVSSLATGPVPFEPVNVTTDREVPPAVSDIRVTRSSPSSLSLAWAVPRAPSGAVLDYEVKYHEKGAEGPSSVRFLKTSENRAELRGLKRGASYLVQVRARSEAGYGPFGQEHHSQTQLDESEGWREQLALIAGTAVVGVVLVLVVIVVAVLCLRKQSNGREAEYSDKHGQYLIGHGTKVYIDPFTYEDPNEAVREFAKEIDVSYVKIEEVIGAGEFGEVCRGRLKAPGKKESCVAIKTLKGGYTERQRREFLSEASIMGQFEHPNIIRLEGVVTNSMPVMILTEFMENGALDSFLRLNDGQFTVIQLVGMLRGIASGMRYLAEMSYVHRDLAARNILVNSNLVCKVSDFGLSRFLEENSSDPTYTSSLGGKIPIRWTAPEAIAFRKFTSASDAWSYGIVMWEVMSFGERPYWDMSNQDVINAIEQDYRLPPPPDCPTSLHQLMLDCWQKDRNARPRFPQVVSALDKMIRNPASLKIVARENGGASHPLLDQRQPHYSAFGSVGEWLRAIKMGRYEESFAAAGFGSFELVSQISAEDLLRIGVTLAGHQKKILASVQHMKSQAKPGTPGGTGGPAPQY

inhibition, active:
Oc1ccccc1/C=N/n1c(-c2cccs2)n[nH]c1=S 15.8%
O=C(C1=C(O)C(=O)N(Cc2ccccc2)C1c1cccnc1)c1ccco1 (stereo not given) 27%
O=S(=O)(N1CCOCC1)N1CCN(c2ccccc2F)CC1 20.7%

inhibition, inactive:
COc1ccc(CNC(=O)CCn2cccc2)cc1 -2.06%
COC(=O)/C(=C\Nc1ccccc1)NC(=O)c1ccc(Cl)cc1Cl 2.49%
CCC(=O)Nc1ccc(C(=O)Nc2cc(C)on2)cc1 3.48%
CCOc1ccc(Nc2nc(Cc3nnc(SCC(=O)c4ccc(C)cc4)o3)cs2)cc1 2.63%
CCCCCCC12CCC(C(=O)O)(CC1)CC2 -4.95%
CCOC(=O)c1c(NC(=O)CCCN2CCOCC2)sc2c1CC(C)(C)OC2 7.6%
COC(=O)c1ccc(S(=O)(=O)N2CCC(c3nc4ccccc4o3)CC2)cc1 2.06%
O=C(Nc1sc2c(c1-c1nc3ccccc3[nH]1)CCCC2)C1CC1 -2.93%
c1ccc(-c2nc(NCc3ccco3)c3ccccc3n2)cc1 4.23%
CCOC(=O)C1Sc2[nH]c(=O)sc2C(c2ccc(Cl)cc2)C1C(=O)OCC (stereo not given) 6.17%
CCCCNC(=O)CSc1nc2n[nH]c(C)c2c(=N)n1-c1cccc(Cl)c1C 6.52%
O=c1nc(N2CCOCC2)nc2n1CCO2 -6.76%
CCOC(=O)C1=C(CN2CCc3ccccc32)NC(=O)NC1c1cc(C)ccc1C (stereo not given) -2.91%
COc1ccc(NC(=O)/C(Cl)=C(/Cl)S(=O)Cc2ccc(C)cc2)cn1 (stereo not given) 7.2%
Nn1c(Cc2cccc3ccccc23)nnc1SCC(=O)N1CC(=O)Nc2ccccc21 5.41%
CCOc1ccc(NC(=O)CCS(=O)(=O)c2ccc3c(c2)CCCN3C(=O)CC)cc1 8.53%
CCOC(=O)c1cnc(SCC(=O)Nc2cccc(OC)c2)nc1N 9.83%
O=C(c1ccccc1Oc1ccccc1)N1CCN(c2ccc(F)cc2)CC1 1.29%
CCCc1noc2c1/C(=N\O)CCC2 7.69%
CC(C)Oc1ccc(Oc2ccc(C(F)(F)F)cn2)cc1 -4.38%
O=C1c2ccccc2C(=O)N1CCCc1nc(-c2ccccc2)no1 5.53%
CC(C)(C)n1nnnc1C(c1ccc(Cl)cc1)N1CCSCC1 (stereo not given) 3.05%
CC(C)NC(=O)CSc1ccccc1C(=O)NCc1ccc2c(c1)OCO2 2.19%
CC(C)CC(N=C1NC(C)(C)Cc2ccccc21)C(=O)O (stereo not given) 0.51%
CCOc1ccc(NC(=O)CN(C)CC(=O)Nc2cccc(Cl)c2C)cc1OCC -10.2%
O=C(COc1ncnc2c(Cl)cc(Cl)cc12)N1CCN(S(=O)(=O)c2ccccc2)CC1 -7.07%
CCCCNC(=S)NNC(=O)c1cc(C)on1 -0.6%
COc1ccc(OCCCC(=O)Oc2ccc(OC)cc2)cc1 5.05%
Cc1cccc(C)c1NC(=O)CCS(=O)(=O)c1cccc2nsnc12 7.08%
CNC(=O)CN1C(=O)c2ccccc2S1(=O)=O -4.4%
O=C(CSCc1ccc([N+](=O)[O-])cc1)NCCSCc1ccccc1 4.49%
C=C(C)CNC(=S)/N=c1\scc(C)n1CC -8.88%
CCN(CC)C(=O)CN(c1cccc(OC)c1)S(=O)(=O)c1ccc(C)cc1 -6.83%
Cc1cc(Nc2ccccc2)nc(N)n1 -7.64%
Cc1ccc(NC(=S)N/N=C2/CCCc3c(C)cc(C)cc32)cc1 0.47%
COC(=O)c1cccc(N(C(=O)c2ccco2)C(C(=O)NC2CCCC2)c2ccco2)c1 (stereo not given) -2.29%
O=C(Nc1cccc2ccccc12)N1CCN(Cc2ccc3c(c2)OCO3)CC1 0.42%
CCn1nc(C)c(NC(=O)/C=C/c2ccc(OC)c(COc3ccc(Br)cc3)c2)c1C 7.03%
CCc1nn(-c2cc(Oc3cccc4ccccc34)nc(-c3ccccc3)n2)c(N)c1C#N -9.42%
O=C(NCc1ccccc1Cl)c1csc2c1CCCCC2 2.57%
O=C(N/N=C\c1cccc(Br)c1)c1ccccc1-n1cccc1 1.13%
O=C1CCCC2=C1C(c1ccccc1)n1c(s/c(=C/c3cccc(F)c3)c1=O)=N2 (stereo not given) 1.22%
O=S(=O)(N/N=C\c1cccn1-c1ccccc1)c1ccc2ccccc2c1 -8.09%
COc1ccc(C(=O)OCC(=O)NCC2CCCCC2)cc1S(=O)(=O)N1CCCc2ccccc21 -0.59%
C=CCc1ccc(OCCOc2cccc(/C=N/n3cnnc3)c2)c(OC)c1 -1.42%
O=[N+]([O-])c1ccc(C=Nc2ccc(Cl)cc2Cl)s1 -0.13%
CC1CCC2(CC1)NC(=O)N(CC(=O)c1cccn1C)C2=O (stereo not given) 4.98%
O=[N+]([O-])c1ccc(N2CCN(S(=O)(=O)c3ccc4ccccc4c3)CC2)cc1NCc1ccco1 0.12%
CCOCCn1c(C(C)C)nc2ccccc21 0.96%
Cc1ccccc1OC(=O)Cn1c(C(F)(F)F)nc2ccccc21 -8.85%
O=C(OCN1C(=O)c2ccccc2C1=O)/C(=C\c1ccco1)NC(=O)c1ccccc1 -9.89%
CCOc1cc(NC(=O)c2ccco2)c(OCC)cc1NC(=O)COc1ccccc1 -10%
CCOCc1nnc(NC(=O)CSc2ccc(C)cc2)s1 1.51%
COc1ccc(-c2csc3nc(-c4ccccc4F)oc(=O)c23)cc1OC -10.2%
Oc1ccc(/C=N/NC2=NCCCCC2)c(O)c1 2.04%
CN1/C(=c2/s/c(=C3/C(=O)N(c4ccccc4)NC3=Nc3ccccc3)n(C)c2=O)C(C)(C)c2ccccc21 0.36%
O=C(CNC(=O)c1cc2c(s1)CCC2)Nc1ccccc1Br -5.12%
